Data: the supplement of paper PMC3545927
This is one part of the list. How many sequences the whole screen found active is unknown.

Biological target: furin, P09958
Assay: furin cleavage Z-score vs untreated control; higher = more cleavage, active = 3.5 or more, inactive = 1 or less, 8 variable residues between constant flanks
Method in brief: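 Furin-free reactions served as the baseline for the cleavage Z-score, which is the log read count lowess-adjusted and scaled by median absolute deviation. Counts came from released DNA, adapter-tagged by PCR and sequenced. Purified furin had cut 8-mer peptides fused to a cDNA oligonucleotide on magnetic beads during 7.5, 15 or 30 min at 1:10 enzyme:substrate.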
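Further: purified furin at 1:10 enzyme:substrate in 50 mM HEPES pH 7.5.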

furin, P09958, sequence (P09958 whole entry): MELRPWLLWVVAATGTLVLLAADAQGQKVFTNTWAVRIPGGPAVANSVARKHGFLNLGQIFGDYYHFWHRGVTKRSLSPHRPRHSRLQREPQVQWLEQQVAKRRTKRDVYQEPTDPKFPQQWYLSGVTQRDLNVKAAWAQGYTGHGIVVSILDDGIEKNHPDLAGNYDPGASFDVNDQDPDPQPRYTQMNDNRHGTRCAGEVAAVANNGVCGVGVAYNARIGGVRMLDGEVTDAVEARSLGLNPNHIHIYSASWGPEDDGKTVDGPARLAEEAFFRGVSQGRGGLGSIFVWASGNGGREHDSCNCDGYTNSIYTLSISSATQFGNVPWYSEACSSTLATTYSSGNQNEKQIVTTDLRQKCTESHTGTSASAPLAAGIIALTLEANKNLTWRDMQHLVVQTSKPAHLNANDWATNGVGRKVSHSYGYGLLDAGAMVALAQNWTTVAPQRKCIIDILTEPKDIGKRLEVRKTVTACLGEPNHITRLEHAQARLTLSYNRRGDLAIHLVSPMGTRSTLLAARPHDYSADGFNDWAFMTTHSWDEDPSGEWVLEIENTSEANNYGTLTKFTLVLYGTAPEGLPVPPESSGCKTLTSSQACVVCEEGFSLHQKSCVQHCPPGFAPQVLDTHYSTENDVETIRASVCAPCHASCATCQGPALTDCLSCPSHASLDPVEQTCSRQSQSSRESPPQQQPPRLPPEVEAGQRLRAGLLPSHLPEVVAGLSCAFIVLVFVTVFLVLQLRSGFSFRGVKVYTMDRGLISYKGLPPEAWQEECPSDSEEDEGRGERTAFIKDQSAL

CARHTRSYDYAGNASASA [FS-1897]
furin cleavage Z-score (7.5 min): 1.79
furin cleavage Z-score (15 min): 2.03
furin cleavage Z-score (30 min): 4.9 (active)

CAGHTVSGFVAGNASASA [HC357]
furin cleavage Z-score (7.5 min): 1.57
furin cleavage Z-score (15 min): -0.476 (inactive)
furin cleavage Z-score (30 min): -0.897 (inactive)

CARGDRFSEDAGNASASA [FS-2931]
furin cleavage Z-score (7.5 min): -1.45 (inactive)
furin cleavage Z-score (15 min): -0.738 (inactive)
furin cleavage Z-score (30 min): -1.76 (inactive)

CATTPCSGFWAGNASASA [HC1907]
furin cleavage Z-score (7.5 min): -1.56 (inactive)
furin cleavage Z-score (15 min): -0.535 (inactive)
furin cleavage Z-score (30 min): -0.967 (inactive)

CARIIRSSEDAGNASASA [FS-2950]
furin cleavage Z-score (7.5 min): 3.85 (active)
furin cleavage Z-score (15 min): 3.61 (active)
furin cleavage Z-score (30 min): 5.54 (active)

CARHTPVNSWAGNASASA [HC1571]
furin cleavage Z-score (7.5 min): 1.44
furin cleavage Z-score (15 min): 0.608 (inactive)
furin cleavage Z-score (30 min): 0.598 (inactive)

CARHTRSIFWAGNASASA [FS-2147]
furin cleavage Z-score (7.5 min): 4.67 (active)
furin cleavage Z-score (15 min): 4.45 (active)
furin cleavage Z-score (30 min): 7.05 (active)

CARGRRKDDYAGNASASA [FS-2417]
furin cleavage Z-score (7.5 min): 0.188 (inactive)
furin cleavage Z-score (15 min): -0.41 (inactive)
furin cleavage Z-score (30 min): 0.301 (inactive)

CARNTRSDEDAGNASASA [FS-3014]
furin cleavage Z-score (7.5 min): -1.02 (inactive)
furin cleavage Z-score (15 min): -0.114 (inactive)
furin cleavage Z-score (30 min): -1.53 (inactive)

CARHTRSAEDAGNASASA [FS-2681]
furin cleavage Z-score (7.5 min): 11.3 (active)
furin cleavage Z-score (15 min): 11.4 (active)
furin cleavage Z-score (30 min): 9.18 (active)

CARSIRDAEDAGNASASA [FS-2805]
furin cleavage Z-score (7.5 min): 0.647 (inactive)
furin cleavage Z-score (15 min): 0.756 (inactive)
furin cleavage Z-score (30 min): 1.52

CATRPCSGSWAGNASASA [HC1853]
furin cleavage Z-score (7.5 min): -0.899 (inactive)
furin cleavage Z-score (15 min): -0.615 (inactive)
furin cleavage Z-score (30 min): -0.153 (inactive)

CADAHFLSQTAGNASASA [HC945]
furin cleavage Z-score (7.5 min): 0.613 (inactive)
furin cleavage Z-score (15 min): 1.42
furin cleavage Z-score (30 min): 0.711 (inactive)

CATTNCSGSWAGNASASA [HC1881]
furin cleavage Z-score (7.5 min): -0.528 (inactive)
furin cleavage Z-score (15 min): -0.292 (inactive)
furin cleavage Z-score (30 min): 0.376 (inactive)

CAEEVVCCSMAGNASASA [HC2132]
furin cleavage Z-score (7.5 min): 0.374 (inactive)
furin cleavage Z-score (15 min): 0.297 (inactive)
furin cleavage Z-score (30 min): -0.621 (inactive)

CAYHSVSHARAGNASASA [HC1651]
furin cleavage Z-score (7.5 min): -1.35 (inactive)
furin cleavage Z-score (15 min): -2.06 (inactive)
furin cleavage Z-score (30 min): 0.0597 (inactive)

CAMEECSQHEAGNASASA [HC1772]
furin cleavage Z-score (7.5 min): 1.5
furin cleavage Z-score (15 min): -1.3 (inactive)
furin cleavage Z-score (30 min): 0.318 (inactive)

CAAGAHWGVLAGNASASA [HC335]
furin cleavage Z-score (7.5 min): -0.197 (inactive)
furin cleavage Z-score (15 min): -0.687 (inactive)
furin cleavage Z-score (30 min): 0.539 (inactive)

CADMEVVTSTAGNASASA [HC2286]
furin cleavage Z-score (7.5 min): 0.448 (inactive)
furin cleavage Z-score (15 min): -0.986 (inactive)
furin cleavage Z-score (30 min): 0.706 (inactive)

CATTPCSGSEAGNASASA [HC1932]
furin cleavage Z-score (7.5 min): -1.03 (inactive)
furin cleavage Z-score (15 min): -0.656 (inactive)
furin cleavage Z-score (30 min): -0.208 (inactive)

CAPAHRHRRRAGNASASA [FS-1040]
furin cleavage Z-score (7.5 min): 8.92 (active)
furin cleavage Z-score (15 min): 11.7 (active)
furin cleavage Z-score (30 min): 8.95 (active)

CAKKSRLRRRAGNASASA [FS-1131]
furin cleavage Z-score (7.5 min): 0.949 (inactive)
furin cleavage Z-score (15 min): 0.557 (inactive)
furin cleavage Z-score (30 min): 0.0179 (inactive)

CAFGRRLRRRAGNASASA [FS-1124]
furin cleavage Z-score (7.5 min): 3.43
furin cleavage Z-score (15 min): 6.37 (active)
furin cleavage Z-score (30 min): 4.4 (active)

CAVRKRLRRRAGNASASA [FS-106]
furin cleavage Z-score (7.5 min): 5.39 (active)
furin cleavage Z-score (15 min): 6.32 (active)
furin cleavage Z-score (30 min): 5.13 (active)

CACNHRNRRRAGNASASA [FS-1624]
furin cleavage Z-score (7.5 min): 5.53 (active)
furin cleavage Z-score (15 min): 5.63 (active)
furin cleavage Z-score (30 min): 6.25 (active)

CASTPCSAHCAGNASASA [HC2580]
furin cleavage Z-score (7.5 min): 0.205 (inactive)
furin cleavage Z-score (15 min): 1.68
furin cleavage Z-score (30 min): 0.424 (inactive)

CAIEECSQHLAGNASASA [HC1664]
furin cleavage Z-score (7.5 min): 0.463 (inactive)
furin cleavage Z-score (15 min): 0.93 (inactive)
furin cleavage Z-score (30 min): 0.504 (inactive)

CAEVVTSWWVAGNASASA [HC2208]
furin cleavage Z-score (7.5 min): -0.678 (inactive)
furin cleavage Z-score (15 min): 0.21 (inactive)
furin cleavage Z-score (30 min): -0.507 (inactive)
